# USP7 block – inhibitors of human USP7 deubiquitinase; inhibition, % at 20 µM; hit rate 0.3% among 47,000; Q93009; purified USP7, Ub-rhodamine cleavage fluorescence
# USP8 inh – inhibitors of human USP8 deubiquitinase; hit rate 4.2% among 47,000; AID 1645853; inhibition, % at 20 µM; purified USP8, Ub-rhodamine cleavage fluorescence, 30 min
# UCHL1 block – inhibitors of human UCHL1 deubiquitinase; purified UCHL1, Ub-rhodamine cleavage fluorescence; inhibition, % at 20 µM; hit rate 0.2% among 47,000; AID 1645859
# OTUD3 block – human OTUD3 deubiquitinase inhibition | Q5T2D3 | purified OTUD3, Ub-rhodamine fluorescence, 2 h | inhibition, % at 25 µM | hit rate 0.7% among 47,000 | AID 1645858
# Target sequence (Q5T2D3 whole entry, looked up): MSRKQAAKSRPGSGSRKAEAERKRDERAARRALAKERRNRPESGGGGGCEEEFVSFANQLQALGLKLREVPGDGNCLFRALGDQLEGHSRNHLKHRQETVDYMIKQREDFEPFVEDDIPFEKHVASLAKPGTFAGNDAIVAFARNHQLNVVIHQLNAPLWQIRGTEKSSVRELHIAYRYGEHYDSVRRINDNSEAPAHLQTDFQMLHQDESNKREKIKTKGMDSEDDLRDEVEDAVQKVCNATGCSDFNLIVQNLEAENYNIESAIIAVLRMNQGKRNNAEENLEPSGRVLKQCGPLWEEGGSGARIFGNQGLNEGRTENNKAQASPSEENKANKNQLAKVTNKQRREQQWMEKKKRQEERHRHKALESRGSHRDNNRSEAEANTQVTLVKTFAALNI
# USP10 inh – blocks human USP10 ubiquitin-rhodamine cleavage. Q14694. purified USP10, Ub-rhodamine fluorescence, 60 min. inhibition, % at 20 µM. hit rate 1.1% among 47,000
# Hits are given with their value; n = inactive. The list is not random: actives were taken first. Their share in the collection is about 5%. Cut-off read from the data, not from the text of the source: active = inhibition above about 30%; inactive = the rest.
SMILES,USP7 block,USP8 inh,UCHL1 block,OTUD3 block,USP10 inh
Cc1cc2ncc(-c3ccsc3)c(N)n2n1,n,n,n,n,n
COc1ccc(-n2c(=O)c3ccc(C(=O)NCCc4ccccc4)cc3n(CC(=O)Nc3ccc(C)cc3C)c2=O)cc1,n,n,n,n,n
Cc1ccc(-n2c(=O)c3ccc(C(=O)NCc4ccco4)cc3n(CC(=O)NCCC3=CCCCC3)c2=O)cc1,n,43,n,n,45
COc1ccc(CCNC(=O)COC(=O)c2ccc(N3CCCC3=O)cc2)cc1,n,30,n,n,n
O=C(CC1C(=O)N(Cc2ccccc2)c2nc3ccccc3n21)NCCc1ccccc1 (stereo not drawn),n,n,n,n,n
CC(C)(C)c1ccc(C(=O)Nc2ccc(O)c(-c3nc4cnccc4o3)c2)cc1,n,61,n,n,n
COc1cc2c(cc1OC)-c1cc(Nc3ccc(Br)cc3)nc(=O)n1CC2,n,n,n,n,42.7
Cc1ncccc1C(=O)N1CCC(O)(Cn2ccc3ccncc32)CC1,n,n,n,n,n
COc1ccc(-c2nc(N3CCCC3)ncc2C(=O)O)cc1,n,n,n,n,n
CCc1c(Cl)c(O)c(Cl)c(O)c1C(=O)O[C@H]1C(C)O[C@@H](OC/C2=C\C=C\CC(O)/C(C)=C/C(CC)C(O[C@@H]3OC(C)(C)[C@H](O)C(OC(=O)C(C)C)[C@@H]3O)/C(C)=C/C(C)=C/CC(C(C)O)OC2=O)[C@@H](OC)C1O (stereo partly drawn),n,n,n,32,n
CCOc1ccc(C2=NCCNC3=C2C(c2ccccc2)N(c2ccccc2)C3=O)cc1 (stereo not drawn),n,30,n,n,n
O=S(=O)(c1cc(F)cc(F)c1)N1CCCn2c(nc3ccccc32)C1,n,n,n,n,n
Cc1ccc(-c2cc(C(=O)Nc3ccccc3Cl)[nH]n2)c(O)c1C,n,33,n,n,n
Cc1ccc(NC(=O)C(Cc2ccccc2)N2CCS(=O)(=O)CC2)cc1C (stereo not drawn),n,n,n,n,n
Cc1ccc(S(=O)(=O)N2CCC3(CC2)OC(=O)Nc2ccccc23)cc1,n,35,n,n,n
COC1=CC(=O)c2c(O)c3c(c(C)c2C1=O)C[C@@]1(O)[C@H](O[C@H]2CC[C@H](O[C@H]4C[C@@](C)(O)[C@H](OC(=O)c5c(C)ccc(C)c5O)[C@H](C)O4)[C@@H](C)O2)C(=O)C(C(C)=O)=C(O)[C@@]1(O)C3=O,55,n,58,53,n
O=C(NCc1ccc(Cl)cc1)c1ccc(N2CCCS2(=O)=O)cc1,n,n,n,n,n
O=C(c1nc(-c2cn(-c3cccc(F)c3)nn2)no1)N1CCOCC1,n,n,n,n,n
COc1cccc(N2CCN(c3ccc4nnc(CCC(=O)NCCN5CCCC5)n4n3)CC2)c1,n,n,n,n,n
O=C(Nc1ccccc1C(=O)N1CCCC1)c1ccc(CN2CCc3ccccc3C2)cc1,n,40,n,n,n
Cn1c(=O)c2c(nc(CN3CCc4ccccc4C3)n2CC(=O)c2ccccc2)n(C)c1=O,n,36,n,n,n
CCOc1ccc(NC(=O)COc2ccccc2C)c2cccnc12,n,n,n,n,n
Cc1nc(-c2ncc(C)[nH]2)cc(C2CCCCN2S(=O)(=O)N(C)C)n1 (stereo not drawn),n,n,n,n,n
Cc1ccc2ncc(NC(=O)c3ccccc3C)c(=O)n2c1,n,n,n,n,n
CC(C)=CCC/C(C)=C/Cc1c(O)cc2c(c1O)C(=O)OC2,88,57,83,79,64
SMILES,USP7 block,USP8 inh,UCHL1 block,OTUD3 block,USP10 inh
O=C(/C=C/c1ccc(Cl)cc1)Nc1cccc(-c2nc3ncccc3o2)c1,n,n,n,n,n
Cc1cc(=O)oc2cc(NC(=O)c3ccc(-n4cnnn4)cc3)ccc12,n,36,n,n,n
O=C(c1nc2c(s1)CCN(c1ncccn1)CC2)N1CCCCC1,n,n,n,n,n
CCNC(=O)N1CCc2c(cccc2-n2nnc(C(=O)N(C)Cc3ccco3)c2C)C1,n,37,n,n,n
O=C(CSc1ncccc1C(=O)Nc1ccnn1Cc1ccncc1)Nc1ccc2c(c1)OCO2,n,n,n,n,n
O=c1cc(-c2cncc(Br)c2)nc(-c2ccccc2)[nH]1,n,34.1,n,n,n
COc1cc(C(=O)OCc2ccc(O[C@@H]3O[C@H](CO)[C@@H](O)[C@H](O)[C@H]3O)cc2)ccc1O,n,n,n,n,n
O=C(/C=C/c1cccc([N+](=O)[O-])c1)N1CCc2ccccc21,n,84,n,n,n
Cc1cccc(NC(=O)CSc2nnc(NC(=O)c3ccc4ccccc4c3)s2)c1,n,n,n,n,44
Cc1sc(NC(=O)CN2CCCCCC2)nc1-c1ccc2c(c1)CCN2C(=O)C1CCCCC1,n,n,n,n,n
COc1cc(O)c2c(c1)C1=CC(=O)C(O)=C[C@]1(C)OC2=O,n,n,n,41,n
